From PMC7862700, “An all-to-all approach to the identification of sequence-specific readers for epigenetic DNA modifications on cytosine”

Key:
Assay in all cases: DAPPL (digital affinity profiling via proximity ligation, sequencing); 10 mM Tris-HCl pH 7.5, 50 mM NaCl, 1 mM DTT, 4% glycerol, room temperature, 30 min; GST-TFs on glutathione beads, 16-mer random dsDNA library, 0.1% formaldehyde crosslink after washing; high values mean tight binding
FEV = biological target: T1, FEV (Homo sapiens, UniProt Q99581 1-238); conditions: protein: recombinant; tags: N-terminal GST; dsDNA, one strand shown
T1 sequence: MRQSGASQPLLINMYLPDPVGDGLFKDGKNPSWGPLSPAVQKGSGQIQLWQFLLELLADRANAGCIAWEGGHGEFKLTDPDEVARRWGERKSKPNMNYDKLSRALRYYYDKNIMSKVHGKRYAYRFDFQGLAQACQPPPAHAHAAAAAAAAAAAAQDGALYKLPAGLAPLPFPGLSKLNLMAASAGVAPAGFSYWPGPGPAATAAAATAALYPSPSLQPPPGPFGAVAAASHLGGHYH
Method in brief: (§1)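 In yeast, human transcription factors were expressed with a GST fusion, then pulled down on glutathione beads and given DNA barcodes. Pooled with a tag-only sample, they were exposed to 200 nmole of a 16-mer random double-stranded DNA library (Tris/NaCl/DTT/glycerol buffer, room temperature, 30 min), washed, crosslinked with 0.1% formaldehyde, proximity-ligated using BsaI/T4 ligase for 1 h at 37 °C, PCR-amplified and read on an Illumina NextSeq500. Each hexamer's frequency of reads for a factor, divided by the matching frequency for the tag-only sample, gives the binding signal.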

ETV5 = ETV5 (Homo sapiens, UniProt P41161 1-510); conditions: protein: recombinant; tags: N-terminal GST; dsDNA, one strand shown
ETV5, sequence (P41161 whole entry): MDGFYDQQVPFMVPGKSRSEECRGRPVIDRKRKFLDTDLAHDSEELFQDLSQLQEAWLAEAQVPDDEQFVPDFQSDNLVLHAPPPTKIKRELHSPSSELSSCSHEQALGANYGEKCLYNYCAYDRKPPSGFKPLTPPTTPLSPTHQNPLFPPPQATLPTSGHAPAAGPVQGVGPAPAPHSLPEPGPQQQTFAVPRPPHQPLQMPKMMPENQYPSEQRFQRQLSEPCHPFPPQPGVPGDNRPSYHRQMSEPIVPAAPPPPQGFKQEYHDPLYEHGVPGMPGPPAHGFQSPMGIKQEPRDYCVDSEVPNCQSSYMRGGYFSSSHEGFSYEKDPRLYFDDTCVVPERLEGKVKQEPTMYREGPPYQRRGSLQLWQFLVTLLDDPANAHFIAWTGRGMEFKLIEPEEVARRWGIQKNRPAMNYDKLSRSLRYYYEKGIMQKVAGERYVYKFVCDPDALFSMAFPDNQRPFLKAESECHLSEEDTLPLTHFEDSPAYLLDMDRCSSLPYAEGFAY
Method in brief: as §1

HSF1 = HSF1 (Homo sapiens, UniProt Q00613 1-529); conditions: protein: recombinant; tags: N-terminal GST; chain copies: 3; dsDNA, one strand shown
HSF1, sequence (Q00613 whole entry): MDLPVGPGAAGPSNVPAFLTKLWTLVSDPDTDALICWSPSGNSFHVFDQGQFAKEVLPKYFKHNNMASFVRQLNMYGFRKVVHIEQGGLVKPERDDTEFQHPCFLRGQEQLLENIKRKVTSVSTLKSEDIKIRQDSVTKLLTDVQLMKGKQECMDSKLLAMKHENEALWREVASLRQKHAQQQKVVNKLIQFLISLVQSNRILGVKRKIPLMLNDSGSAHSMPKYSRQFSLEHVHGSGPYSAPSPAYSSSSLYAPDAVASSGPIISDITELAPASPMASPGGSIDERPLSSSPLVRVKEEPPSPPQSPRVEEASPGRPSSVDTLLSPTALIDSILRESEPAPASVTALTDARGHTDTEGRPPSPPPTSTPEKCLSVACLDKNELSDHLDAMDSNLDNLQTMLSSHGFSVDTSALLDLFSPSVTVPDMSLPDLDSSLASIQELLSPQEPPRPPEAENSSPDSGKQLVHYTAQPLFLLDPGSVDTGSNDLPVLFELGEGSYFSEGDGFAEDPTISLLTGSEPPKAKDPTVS
Method in brief: as §1

SPIC = biological target: T2, SPIC (Homo sapiens, UniProt Q8N5J4 1-248); conditions: protein: recombinant; tags: N-terminal GST; dsDNA, one strand shown
T2 sequence: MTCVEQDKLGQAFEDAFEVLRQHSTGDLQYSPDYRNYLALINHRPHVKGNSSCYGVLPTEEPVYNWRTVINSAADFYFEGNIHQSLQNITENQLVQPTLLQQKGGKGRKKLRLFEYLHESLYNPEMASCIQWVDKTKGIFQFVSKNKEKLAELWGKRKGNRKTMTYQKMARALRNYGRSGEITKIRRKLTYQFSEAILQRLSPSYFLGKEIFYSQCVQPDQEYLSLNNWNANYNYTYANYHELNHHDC
Method in brief: as §1

ELF4 = ELF4 (Homo sapiens, UniProt Q99607 1-663); conditions: protein: recombinant; tags: N-terminal GST; dsDNA, one strand shown
ELF4, sequence (Q99607 whole entry): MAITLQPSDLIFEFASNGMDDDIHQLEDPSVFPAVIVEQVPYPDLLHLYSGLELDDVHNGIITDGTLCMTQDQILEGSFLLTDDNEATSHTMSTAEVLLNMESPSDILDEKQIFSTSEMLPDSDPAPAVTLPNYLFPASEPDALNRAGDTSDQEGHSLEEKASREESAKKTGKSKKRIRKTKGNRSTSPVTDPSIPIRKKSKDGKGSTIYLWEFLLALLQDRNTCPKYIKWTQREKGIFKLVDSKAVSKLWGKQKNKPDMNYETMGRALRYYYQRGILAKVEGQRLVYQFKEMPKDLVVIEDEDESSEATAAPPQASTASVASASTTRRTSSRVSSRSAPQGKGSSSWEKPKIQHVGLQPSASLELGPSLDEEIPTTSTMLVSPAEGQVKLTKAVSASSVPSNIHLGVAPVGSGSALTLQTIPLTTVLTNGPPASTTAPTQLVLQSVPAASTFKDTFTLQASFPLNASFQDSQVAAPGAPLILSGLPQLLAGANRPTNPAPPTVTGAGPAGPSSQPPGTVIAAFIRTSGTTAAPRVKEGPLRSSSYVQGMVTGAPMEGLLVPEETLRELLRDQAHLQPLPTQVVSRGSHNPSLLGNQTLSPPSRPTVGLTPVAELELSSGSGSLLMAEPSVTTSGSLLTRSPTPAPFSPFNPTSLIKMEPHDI
Method in brief: as §1

ELK4 = biological target: T3, ELK4 (Homo sapiens, UniProt P28324-2 1-405); conditions: protein: recombinant; tags: N-terminal GST; dsDNA, one strand shown
T3 sequence: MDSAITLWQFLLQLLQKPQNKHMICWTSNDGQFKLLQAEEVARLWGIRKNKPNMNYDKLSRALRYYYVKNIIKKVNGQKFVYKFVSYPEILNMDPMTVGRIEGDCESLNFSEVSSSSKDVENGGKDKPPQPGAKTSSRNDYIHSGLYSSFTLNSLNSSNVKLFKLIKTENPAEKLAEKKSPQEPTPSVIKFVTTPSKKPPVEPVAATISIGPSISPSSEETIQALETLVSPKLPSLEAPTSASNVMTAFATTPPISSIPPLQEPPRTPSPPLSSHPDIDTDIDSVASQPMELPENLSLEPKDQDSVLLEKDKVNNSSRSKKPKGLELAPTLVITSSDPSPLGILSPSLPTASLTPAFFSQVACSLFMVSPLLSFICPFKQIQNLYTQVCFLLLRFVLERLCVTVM
Method in brief: as §1

ETV2 = biological target: T4, ETV2 (Homo sapiens, UniProt O00321 1-342); conditions: protein: recombinant; tags: N-terminal GST; dsDNA, one strand shown
T4 sequence: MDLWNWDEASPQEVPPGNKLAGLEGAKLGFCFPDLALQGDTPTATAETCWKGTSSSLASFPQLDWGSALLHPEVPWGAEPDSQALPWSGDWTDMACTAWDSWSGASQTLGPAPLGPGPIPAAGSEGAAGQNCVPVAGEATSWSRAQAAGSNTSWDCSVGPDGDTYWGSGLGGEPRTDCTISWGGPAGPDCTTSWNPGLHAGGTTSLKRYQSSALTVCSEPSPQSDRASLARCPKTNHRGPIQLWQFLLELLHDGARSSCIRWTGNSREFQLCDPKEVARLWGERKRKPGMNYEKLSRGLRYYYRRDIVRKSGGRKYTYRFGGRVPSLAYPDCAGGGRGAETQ
Method in brief: as §1

ELF3 = biological target: T5, ELF3 (Homo sapiens, UniProt P78545 1-371); conditions: protein: recombinant; tags: N-terminal GST; dsDNA, one strand shown
T5 sequence: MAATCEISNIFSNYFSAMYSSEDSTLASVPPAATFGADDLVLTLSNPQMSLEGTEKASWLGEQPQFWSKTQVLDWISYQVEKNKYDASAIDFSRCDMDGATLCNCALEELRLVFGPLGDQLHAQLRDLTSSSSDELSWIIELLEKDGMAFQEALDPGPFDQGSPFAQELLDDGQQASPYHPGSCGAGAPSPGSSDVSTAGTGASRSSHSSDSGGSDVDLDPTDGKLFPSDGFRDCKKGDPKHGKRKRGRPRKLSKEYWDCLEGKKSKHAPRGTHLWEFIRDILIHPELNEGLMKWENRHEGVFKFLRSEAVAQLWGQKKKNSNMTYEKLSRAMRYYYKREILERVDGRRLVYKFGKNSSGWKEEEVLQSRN
Method in brief: as §1

ETV1 = ETV1 (Homo sapiens, UniProt P50549 1-477); conditions: protein: recombinant; tags: N-terminal GST; dsDNA, one strand shown
ETV1, sequence (P50549 whole entry): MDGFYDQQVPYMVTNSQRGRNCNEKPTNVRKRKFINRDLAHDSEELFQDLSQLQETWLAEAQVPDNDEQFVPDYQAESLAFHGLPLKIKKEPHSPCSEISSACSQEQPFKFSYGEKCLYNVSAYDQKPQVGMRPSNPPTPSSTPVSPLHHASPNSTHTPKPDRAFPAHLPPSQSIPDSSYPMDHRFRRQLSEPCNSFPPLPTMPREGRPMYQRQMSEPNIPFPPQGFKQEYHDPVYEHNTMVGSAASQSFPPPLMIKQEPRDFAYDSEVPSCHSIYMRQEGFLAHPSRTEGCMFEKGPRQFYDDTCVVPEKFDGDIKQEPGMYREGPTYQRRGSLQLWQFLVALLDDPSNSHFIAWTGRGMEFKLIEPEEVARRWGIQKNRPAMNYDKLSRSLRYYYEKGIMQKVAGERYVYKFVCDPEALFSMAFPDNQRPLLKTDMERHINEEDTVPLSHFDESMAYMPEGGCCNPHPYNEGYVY
Method in brief: as §1

ERF = biological target: T6, ERF (Homo sapiens, UniProt P50548 1-548); conditions: protein: recombinant; tags: N-terminal GST; dsDNA, one strand shown
T6 sequence: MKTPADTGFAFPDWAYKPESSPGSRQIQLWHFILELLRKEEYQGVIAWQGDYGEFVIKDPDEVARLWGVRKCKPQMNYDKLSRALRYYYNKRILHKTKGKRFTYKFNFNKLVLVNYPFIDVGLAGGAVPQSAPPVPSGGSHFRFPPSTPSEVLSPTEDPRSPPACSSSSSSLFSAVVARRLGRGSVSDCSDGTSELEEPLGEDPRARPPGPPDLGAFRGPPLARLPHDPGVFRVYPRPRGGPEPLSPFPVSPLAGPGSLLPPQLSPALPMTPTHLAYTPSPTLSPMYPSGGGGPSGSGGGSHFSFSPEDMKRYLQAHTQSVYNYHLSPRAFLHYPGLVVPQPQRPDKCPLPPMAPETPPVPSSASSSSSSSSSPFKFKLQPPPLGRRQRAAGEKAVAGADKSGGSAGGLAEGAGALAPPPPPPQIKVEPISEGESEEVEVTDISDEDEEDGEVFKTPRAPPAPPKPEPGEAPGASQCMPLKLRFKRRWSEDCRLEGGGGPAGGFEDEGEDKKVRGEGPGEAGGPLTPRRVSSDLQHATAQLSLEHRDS
Method in brief: as §1

ETV3L = biological target: T7, ETV3L (Homo sapiens, UniProt Q6ZN32 1-361); conditions: protein: recombinant; tags: N-terminal GST; dsDNA, one strand shown
T7 sequence: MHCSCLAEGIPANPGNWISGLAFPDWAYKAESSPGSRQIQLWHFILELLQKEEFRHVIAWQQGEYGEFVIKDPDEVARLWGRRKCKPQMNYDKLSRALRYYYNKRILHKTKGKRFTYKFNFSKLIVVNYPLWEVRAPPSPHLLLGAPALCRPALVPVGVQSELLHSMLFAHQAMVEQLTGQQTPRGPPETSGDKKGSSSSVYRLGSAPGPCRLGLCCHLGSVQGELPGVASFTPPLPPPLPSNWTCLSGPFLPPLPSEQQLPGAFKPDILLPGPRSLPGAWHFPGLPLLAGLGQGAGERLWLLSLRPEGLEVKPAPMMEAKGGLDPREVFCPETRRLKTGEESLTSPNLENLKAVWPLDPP
Method in brief: as §1

ETS2 = biological target: T8, ETS2 (Homo sapiens, UniProt P15036 1-469); conditions: protein: recombinant; tags: N-terminal GST; dsDNA, one strand shown
T8 sequence: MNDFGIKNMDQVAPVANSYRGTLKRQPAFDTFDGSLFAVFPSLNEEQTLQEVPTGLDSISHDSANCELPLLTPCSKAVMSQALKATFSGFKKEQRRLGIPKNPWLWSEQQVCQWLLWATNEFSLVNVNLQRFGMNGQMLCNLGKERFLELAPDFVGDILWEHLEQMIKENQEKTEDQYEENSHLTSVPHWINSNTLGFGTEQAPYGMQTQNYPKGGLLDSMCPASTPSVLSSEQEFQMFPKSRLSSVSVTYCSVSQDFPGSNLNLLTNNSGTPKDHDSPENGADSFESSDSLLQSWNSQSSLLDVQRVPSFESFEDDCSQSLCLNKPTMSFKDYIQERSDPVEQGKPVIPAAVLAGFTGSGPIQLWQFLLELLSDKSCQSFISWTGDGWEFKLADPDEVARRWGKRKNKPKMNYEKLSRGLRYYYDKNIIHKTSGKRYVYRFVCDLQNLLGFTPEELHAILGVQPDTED
Method in brief: as §1

SPDEF = biological target: T9, SPDEF (Homo sapiens, UniProt O95238 1-335); conditions: protein: recombinant; tags: N-terminal GST; dsDNA, one strand shown
T9 sequence: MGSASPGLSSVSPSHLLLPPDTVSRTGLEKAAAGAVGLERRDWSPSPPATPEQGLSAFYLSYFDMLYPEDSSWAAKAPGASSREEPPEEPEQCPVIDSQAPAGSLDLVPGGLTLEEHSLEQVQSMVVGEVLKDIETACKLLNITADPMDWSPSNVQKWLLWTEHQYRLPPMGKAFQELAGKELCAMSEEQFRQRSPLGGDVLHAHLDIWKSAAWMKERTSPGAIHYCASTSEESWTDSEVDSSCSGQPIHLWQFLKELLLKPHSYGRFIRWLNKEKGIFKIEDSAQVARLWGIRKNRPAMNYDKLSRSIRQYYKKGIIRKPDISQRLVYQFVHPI
Method in brief: as §1

ETV7 = biological target: T10, ETV7 (Homo sapiens, UniProt Q9Y603 1-341); conditions: protein: recombinant; tags: N-terminal GST; dsDNA, one strand shown
T10 sequence: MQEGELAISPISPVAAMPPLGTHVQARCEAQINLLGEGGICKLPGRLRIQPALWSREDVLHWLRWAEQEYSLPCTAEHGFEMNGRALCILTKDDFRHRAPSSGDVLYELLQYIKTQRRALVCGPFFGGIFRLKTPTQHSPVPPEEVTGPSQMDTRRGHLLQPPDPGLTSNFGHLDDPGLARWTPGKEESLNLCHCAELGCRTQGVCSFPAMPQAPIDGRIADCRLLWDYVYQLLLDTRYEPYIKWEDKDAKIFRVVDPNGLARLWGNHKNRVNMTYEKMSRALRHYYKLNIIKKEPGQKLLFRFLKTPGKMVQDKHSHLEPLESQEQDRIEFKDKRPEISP
Method in brief: as §1

ELF5 = biological target: T11, ELF5 (Homo sapiens, UniProt Q9UKW6-2 1-255); conditions: protein: recombinant; tags: N-terminal GST; dsDNA, one strand shown
T11 sequence: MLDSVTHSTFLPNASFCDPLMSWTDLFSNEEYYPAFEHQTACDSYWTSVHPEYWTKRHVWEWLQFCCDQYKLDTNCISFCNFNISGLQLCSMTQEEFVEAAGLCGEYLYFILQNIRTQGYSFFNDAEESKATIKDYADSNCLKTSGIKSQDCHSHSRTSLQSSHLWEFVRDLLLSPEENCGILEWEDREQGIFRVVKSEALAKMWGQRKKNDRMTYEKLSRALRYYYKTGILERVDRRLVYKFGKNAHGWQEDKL
Method in brief: as §1

ETV3 = biological target: T12, ETV3 (Homo sapiens, UniProt P41162-2 1-143); conditions: protein: recombinant; tags: N-terminal GST; dsDNA, one strand shown
T12 sequence: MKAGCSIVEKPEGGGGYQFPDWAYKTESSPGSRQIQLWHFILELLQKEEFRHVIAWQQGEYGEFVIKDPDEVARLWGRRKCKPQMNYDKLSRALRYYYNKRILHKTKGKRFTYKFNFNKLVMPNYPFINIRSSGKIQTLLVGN
Method in brief: as §1

ETV6 = ETV6 (Homo sapiens, UniProt P41212 1-452); conditions: protein: recombinant; tags: N-terminal GST; dsDNA, one strand shown
ETV6, sequence (P41212 whole entry): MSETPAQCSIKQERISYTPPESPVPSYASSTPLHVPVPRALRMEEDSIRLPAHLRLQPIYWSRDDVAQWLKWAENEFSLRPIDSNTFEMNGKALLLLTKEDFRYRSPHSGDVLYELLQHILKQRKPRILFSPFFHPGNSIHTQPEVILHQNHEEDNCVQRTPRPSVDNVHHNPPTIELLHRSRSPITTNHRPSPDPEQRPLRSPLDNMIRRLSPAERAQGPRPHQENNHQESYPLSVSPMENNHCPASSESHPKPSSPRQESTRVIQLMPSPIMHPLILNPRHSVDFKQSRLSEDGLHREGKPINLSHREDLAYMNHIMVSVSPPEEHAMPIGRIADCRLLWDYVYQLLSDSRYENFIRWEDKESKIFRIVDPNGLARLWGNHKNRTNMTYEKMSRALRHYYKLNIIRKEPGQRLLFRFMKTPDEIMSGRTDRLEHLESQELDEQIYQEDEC
Method in brief: as §1

## GAAGCA
FEV
  binding signal: 1.29 fold enrichment (6-mer frequency, TF over GST control)
ETV5
  binding signal: 1.41 fold enrichment (6-mer frequency, TF over GST control)
HSF1
  binding signal: 1.06 fold enrichment (6-mer frequency, TF over GST control)
SPIC
  binding signal: 1.19 fold enrichment (6-mer frequency, TF over GST control)
ELF4
  binding signal: 1.27 fold enrichment (6-mer frequency, TF over GST control)
ELK4
  binding signal: 1.2 fold enrichment (6-mer frequency, TF over GST control)
ETV2
  binding signal: 1.37 fold enrichment (6-mer frequency, TF over GST control)
ELF3
  binding signal: 1.27 fold enrichment (6-mer frequency, TF over GST control)
ETV1
  binding signal: 1.41 fold enrichment (6-mer frequency, TF over GST control)
ERF
  binding signal: 1.24 fold enrichment (6-mer frequency, TF over GST control)
ETV3L
  binding signal: 1.18 fold enrichment (6-mer frequency, TF over GST control)
ETS2
  binding signal: 1.32 fold enrichment (6-mer frequency, TF over GST control)
SPDEF
  binding signal: 1.33 fold enrichment (6-mer frequency, TF over GST control)
ETV7
  binding signal: 1.37 fold enrichment (6-mer frequency, TF over GST control)
ELF5
  binding signal: 1.4 fold enrichment (6-mer frequency, TF over GST control)
ETV3
  binding signal: 1.36 fold enrichment (6-mer frequency, TF over GST control)
ETV6
  binding signal: 1.43 fold enrichment (6-mer frequency, TF over GST control)
